# In PubChem BioAssay AID1159580 (chemical genetic matrix, 2015):
# Values joined by “and” are separate entries in the source; they are usually repeats but may differ in a detail not shown here. Equal entries are not always repeated. About 2,000 (36%) of roughly 5,500 compounds were called active. Inconclusive results (about 18%) are left out. This is one part of the list. Values without a mark were called inactive. Rule as the data show it: active = normalized growth mostly below about 0.91 (no sharp cut-off); inconclusive = no clear call, values can overlap the other calls; inactive = mostly above about 0.92.
# Assay: chemical genetic growth profiling, strain panel (AID 1159580);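 also: tested at 20 µM; growth read once vehicle control cultures reached saturation at 30 °C; 1 = growth at the plate median or of vehicle wells; lower values mean less growth of the strain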
# Details: growth OD
smiles,measurement,setting,value
Cc1ccc(N(CC2=NCCN2)c2cccc(O)c2)cc1,normalized growth,"S. cerevisiae deletion strains, locus YJR075W, strain HOC1, active compounds read low",0.967
same,normalized growth,"S. cerevisiae deletion strains, locus YKL009W, strain mrt4, active compounds read low",0.99
same,normalized growth,"S. cerevisiae deletion strains, locus YKL068W, active compounds read low",1
same,normalized growth,"S. cerevisiae deletion strains, locus YKL085W, strain MDH1 (second series), active compounds read low",1.03
same,normalized growth,"S. cerevisiae deletion strains, locus YKL085W, strain MDH1, active compounds read low",1.03
same,normalized growth,"S. cerevisiae deletion strains, locus YKL160W, strain elf1, active compounds read low",1.01
same,normalized growth,"S. cerevisiae deletion strains, locus YKL190W, strain CNB1, active compounds read low",1.01
same,normalized growth,"S. cerevisiae deletion strains, locus YKR001C, strain vps1, active compounds read low",1.01
same,normalized growth,"S. cerevisiae deletion strains, locus YKR026C, strain gcn3, active compounds read low",1.03
same,normalized growth,"S. cerevisiae deletion strains, locus YKR091W, strain srl3, active compounds read low",1
same,normalized growth,"S. cerevisiae deletion strains, locus YLL001W, strain dnm1, active compounds read low",1
same,normalized growth,"S. cerevisiae deletion strains, locus YLL026W, active compounds read low",1.02
same,normalized growth,"S. cerevisiae deletion strains, locus YLL041C, strain sdh2, active compounds read low",1.01
same,normalized growth,"S. cerevisiae deletion strains, locus YLR027C, strain aat2, active compounds read low",1.01
same,normalized growth,"S. cerevisiae deletion strains, locus YLR039C, strain RIC1, active compounds read low",1.06
same,normalized growth,"S. cerevisiae deletion strains, locus YLR058C, strain SHM2, active compounds read low",1.01
same,normalized growth,"S. cerevisiae deletion strains, locus YLR102C, strain apc9, active compounds read low",1.01
same,normalized growth,"S. cerevisiae deletion strains, locus YLR113W, strain HOG1, active compounds read low",1.04
same,normalized growth,"S. cerevisiae deletion strains, locus YLR221C, strain rsa3, active compounds read low",0.998
same,normalized growth,"S. cerevisiae deletion strains, locus YLR258W, strain gsy2, active compounds read low",1
same,normalized growth,"S. cerevisiae deletion strains, locus YLR262C, strain YPT6 (second series), active compounds read low",1.02
same,normalized growth,"S. cerevisiae deletion strains, locus YLR262C, strain YPT6, active compounds read low",1.02
same,normalized growth,"S. cerevisiae deletion strains, locus YLR268W, strain sec22, active compounds read low",0.947
same,normalized growth,"S. cerevisiae deletion strains, locus YLR320W, strain mms22, active compounds read low",0.987
same,normalized growth,"S. cerevisiae deletion strains, locus YLR330W, strain CHS5, active compounds read low",1.01
same,normalized growth,"S. cerevisiae deletion strains, locus YLR342W, strain FKS1 (second series), active compounds read low",1.04
same,normalized growth,"S. cerevisiae deletion strains, locus YLR342W, strain FKS1, active compounds read low",1.02
same,normalized growth,"S. cerevisiae deletion strains, locus YLR357W, strain rsc2, active compounds read low",1.02
same,normalized growth,"S. cerevisiae deletion strains, locus YLR370C, strain arc18, active compounds read low",1.01
same,normalized growth,"S. cerevisiae deletion strains, locus YLR371W, strain rom2, active compounds read low",1.01
same,normalized growth,"S. cerevisiae deletion strains, locus YLR384C, strain iki3, active compounds read low",1.02
same,normalized growth,"S. cerevisiae deletion strains, locus YLR418C, strain cdc73, active compounds read low",0.955
same,normalized growth,"S. cerevisiae deletion strains, locus YML016C, strain PPZ1, active compounds read low",1.01
same,normalized growth,"S. cerevisiae deletion strains, locus YML032C, strain rad52, active compounds read low",0.819 (active)
same,normalized growth,"S. cerevisiae deletion strains, locus YML120C, strain ndi1, active compounds read low",0.999
same,normalized growth,"S. cerevisiae deletion strains, locus YML124C, strain tub3, active compounds read low",1.02
same,normalized growth,"S. cerevisiae deletion strains, locus YMR058W, strain fet3, active compounds read low",1.02
same,normalized growth,"S. cerevisiae deletion strains, locus YMR078C, strain ctf18, active compounds read low",1
same,normalized growth,"S. cerevisiae deletion strains, locus YMR125W, strain sto1, active compounds read low",1.04
same,normalized growth,"S. cerevisiae deletion strains, locus YMR129W, active compounds read low",1
same,normalized growth,"S. cerevisiae deletion strains, locus YMR205C, strain PFK2, active compounds read low",1.02
same,normalized growth,"S. cerevisiae deletion strains, locus YMR223W, strain ubp8, active compounds read low",0.973
same,normalized growth,"S. cerevisiae deletion strains, locus YMR231W, strain pep5, active compounds read low",1.02
same,normalized growth,"S. cerevisiae deletion strains, locus YMR263W, strain SAP30, active compounds read low",0.989
same,normalized growth,"S. cerevisiae deletion strains, locus YMR307W, strain GAS1, active compounds read low",0.988 and 0.994
same,normalized growth,"S. cerevisiae deletion strains, locus YNL067W, strain RPL9B, active compounds read low",0.967
same,normalized growth,"S. cerevisiae deletion strains, locus YNL071W, strain lat1, active compounds read low",1.01
same,normalized growth,"S. cerevisiae deletion strains, locus YNL128W, strain TEP1, active compounds read low",0.988
same,normalized growth,"S. cerevisiae deletion strains, locus YNL153C, strain GIM3, active compounds read low",0.983
same,normalized growth,"S. cerevisiae deletion strains, locus YNL175C, strain NOP13, active compounds read low",1.02
same,normalized growth,"S. cerevisiae deletion strains, locus YNL183C, strain NPR1, active compounds read low",0.99
same,normalized growth,"S. cerevisiae deletion strains, locus YNL197C, strain WHI3, active compounds read low",1.03
same,normalized growth,"S. cerevisiae deletion strains, locus YNL209W, strain ssb2, active compounds read low",1.04
same,normalized growth,"S. cerevisiae deletion strains, locus YNL224C, strain SQS1, active compounds read low",1.06
same,normalized growth,"S. cerevisiae deletion strains, locus YNL233W, strain BNI4, active compounds read low",0.966
same,normalized growth,"S. cerevisiae deletion strains, locus YNL248C, strain rpa49, active compounds read low",1.03
same,normalized growth,"S. cerevisiae deletion strains, locus YNL250W, strain rad50, active compounds read low",0.841 (active)
same,normalized growth,"S. cerevisiae deletion strains, locus YNL271C, strain bni1, active compounds read low",0.998
same,normalized growth,"S. cerevisiae deletion strains, locus YNL298W, strain CLA4, active compounds read low",0.899 (active)
same,normalized growth,"S. cerevisiae deletion strains, locus YNL307C, strain MCK1, active compounds read low",0.969
same,normalized growth,"S. cerevisiae deletion strains, locus YNL322C, strain KRE1 (second series), active compounds read low",1.01
same,normalized growth,"S. cerevisiae deletion strains, locus YNL322C, strain KRE1, active compounds read low",1 and 0.995
same,normalized growth,"S. cerevisiae deletion strains, locus YNR049C, strain mso1, active compounds read low",1.02
same,normalized growth,"S. cerevisiae deletion strains, locus YNR052C, strain pop2, active compounds read low",0.998
same,normalized growth,"S. cerevisiae deletion strains, locus YOL006C, strain TOP1, active compounds read low",0.967
same,normalized growth,"S. cerevisiae deletion strains, locus YOL012C, strain htz1",1.24
same,normalized growth,"S. cerevisiae deletion strains, locus YOL147C, strain pex11, active compounds read low",1.01
same,normalized growth,"S. cerevisiae deletion strains, locus YOR001W, strain rrp6, active compounds read low",0.993
same,normalized growth,"S. cerevisiae deletion strains, locus YOR061W, strain CKA2, active compounds read low",1.02
same,normalized growth,"S. cerevisiae deletion strains, locus YOR069W, strain VPS5, active compounds read low",1.06
same,normalized growth,"S. cerevisiae deletion strains, locus YOR070C, strain gyp1, active compounds read low",1
same,normalized growth,"S. cerevisiae deletion strains, locus YOR080W, strain dia2, active compounds read low",1.04
same,normalized growth,"S. cerevisiae deletion strains, locus YOR083W, strain WHI5 (second series), active compounds read low",1.03
same,normalized growth,"S. cerevisiae deletion strains, locus YOR083W, strain WHI5, active compounds read low",0.969
same,normalized growth,"S. cerevisiae deletion strains, locus YOR106W, strain vam3, active compounds read low",1.03
same,normalized growth,"S. cerevisiae deletion strains, locus YOR136W, strain idh2, active compounds read low",1.01
same,normalized growth,"S. cerevisiae deletion strains, locus YOR144C, strain elg1, active compounds read low",1.01
same,normalized growth,"S. cerevisiae deletion strains, locus YOR184W, strain ser1, active compounds read low",0.975
same,normalized growth,"S. cerevisiae deletion strains, locus YOR231W, strain MKK1, active compounds read low",1.02
same,normalized growth,"S. cerevisiae deletion strains, locus YOR265W, strain rbl2, active compounds read low",1
same,normalized growth,"S. cerevisiae deletion strains, locus YOR270C, strain vph1, active compounds read low",1.06
same,normalized growth,"S. cerevisiae deletion strains, locus YOR290C, strain snf2, active compounds read low",1.02
same,normalized growth,"S. cerevisiae deletion strains, locus YOR316C, strain cot1, active compounds read low",1.01
same,normalized growth,"S. cerevisiae deletion strains, locus YPL051W, strain arl3, active compounds read low",1
same,normalized growth,"S. cerevisiae deletion strains, locus YPL055C, strain LGE1, active compounds read low",0.908
same,normalized growth,"S. cerevisiae deletion strains, locus YPL078C, strain atp4, active compounds read low",1.02
same,normalized growth,"S. cerevisiae deletion strains, locus YPL106C, strain sse1, active compounds read low",1.01
same,normalized growth,"S. cerevisiae deletion strains, locus YPL240C, strain hsp82, active compounds read low",1
same,normalized growth,"S. cerevisiae deletion strains, locus YPL241C, strain CIN2, active compounds read low",1.04 and 1.01
same,normalized growth,"S. cerevisiae deletion strains, locus YPL256C, strain CLN2, active compounds read low",1.05
same,normalized growth,"S. cerevisiae deletion strains, locus YPR119W, strain clb2, active compounds read low",1
same,normalized growth,"S. cerevisiae deletion strains, locus YPR141C, strain kar3, active compounds read low",1
same,normalized growth,"S. cerevisiae deletion strains, locus YPR163C, strain tif3, active compounds read low",0.991
same,normalized growth,"S. cerevisiae deletion strains, locus YPR167C, strain met16, active compounds read low",1.01
same,normalized growth,"S. cerevisiae deletion strains, strain wtn01, active compounds read low",0.977
same,normalized growth,"S. cerevisiae strains, strain wild type, active compounds read low",1
